# Assay results reported in PubChem BioAssay AID485284 (NMMLSC, 2010).
# Entries with a potency or affinity are not part of this list.
# Test: loss of vesicle association with mouse CD8+ T cells – mouse 2C CD8+ T cells, flow cytometry, dose response (AID 485284);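 also: drosophila derived vesicles carrying Ld MHC with QL9 peptide plus B7-1 and ICAM-1; vesicle binding seen as anti-B7-1 PE fluorescence on CD8 gated cells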
# Conditions: 2C mouse CD8+ T cell-exosome binding; at 45 µM (top of the series)
row,Compound,"binding remaining, % of control [%]"
1,COc1ccc(S(=O)(=O)N2CCCC2C(=O)Nc2ccc(C(C)=O)cc2)cc1 (stereo not drawn),91.8
2,CCCCN(C(=O)CCCc1nc2ccccc2s1)c1c(N)n(CC(C)C)c(=O)[nH]c1=O,187
3,CC1CCC(NC(=O)CN2C(=O)NC3(CCCCCC3)C2=O)CC1 (stereo not drawn),101
4,CCN1CCN(c2ccc(NC(=O)c3cc4ccccc4cc3OC)cc2C)CC1,128
5,COc1ccccc1CNC(=O)c1ccc(N(C)S(=O)(=O)c2ccc(C)cc2)cc1,156
6,NC(=O)CCS(=O)(=O)CCN1CCN(S(=O)(=O)c2ccc3c(c2)CCC3)CC1,170
7,CCCc1nnc(NC(=O)c2ccc(S(=O)(=O)N(C)c3ccccc3OC)cc2)s1,142
8,CN(C)S(=O)(=O)c1cccc(-n2sc3ccccc3c2=O)c1,73.9
9,Cc1ccccc1C(=O)N1CCC(C(=O)Nc2ccc(C)c(S(=O)(=O)N3CCCCC3)c2)CC1,134
10,O=C(NNC(=S)NC(=O)c1ccco1)c1ccc(F)cc1,159
11,Cc1ccc2c(Cl)cc(Cl)c(OCC(=O)OCC(=O)Nc3ccc(C#N)cc3)c2n1,141
12,COc1ccc(N2C(=O)CC(Sc3ncn[nH]3)C2=O)c(OC)c1 (stereo not drawn),135
13,CCOc1ccc(-c2csc(NNC3=NCCCCC3)n2)cc1,156
14,O=C(Nn1cnc2ccccc2c1=O)C1CCCCC1,106
15,O=C(Cc1c(Cl)cccc1Cl)Nc1cccc(S(=O)(=O)N2CCOCC2)c1,112
16,O=C(Cc1ccc(S(=O)(=O)N2CCOCC2)s1)Nc1ccc(S(=O)(=O)N2CCCCC2)cc1,72.7
17,O=C(CC12CC3CC(CC(C3)C1)C2)N/N=C/c1ccc([N+](=O)[O-])o1,70.5

row,Compound,"binding remaining, % of control [%]"
1,COc1ccc(NC(=O)Nc2c(O)ccc3ccccc23)cc1,76.2
2,COc1ccc(CN2C(=O)C(C)Nc3ncnc(N4CCN(c5ccccn5)CC4)c32)cc1 (stereo not drawn),22
3,CN(C)S(=O)(=O)c1ccc(C(=O)NCCc2ccco2)cc1,128
4,COc1ccc(NC(=O)COC(=O)c2cc(Cl)ccc2O)cc1S(=O)(=O)N1CCCCC1,75.3
5,CCC(C)S(=O)(=O)c1snnc1C (stereo not drawn),164
6,O=C(COC(=O)c1ccc(S(=O)(=O)N2CCOCC2)cc1)Nc1ccccc1OC(F)F,20.5
7,COc1ccc(NC(=O)CC2C(=O)N(Cc3ccccc3)C(=S)N2CCN2CCOCC2)cc1 (stereo not drawn),106
8,COc1ccc(NC(=O)C2CCC(C(C)(C)C)CC2)cc1S(=O)(=O)N1CCCCC1 (stereo not drawn),97.1
9,O=C(Cc1cccc(NC(=O)C2CCCN(C(=O)C3CC3)C2)c1)Nc1cccc(C(=O)N2CCCC2)c1 (stereo not drawn),47.2
10,Cc1ccc2oc(=O)c(/C=C(\O)c3sc(C)nc3C)nc2c1,119
11,CCOC(=O)C1(CC2CCCCO2)CCN(S(=O)(=O)c2ccc(C)s2)CC1 (stereo not drawn),105
12,CCOC(=O)c1cn(CC)c2cc(Cl)c([N+](=O)[O-])cc2c1=O,128
13,CC(C)(C)NC(=O)COc1ccc(CNCc2cccnc2)cc1,90.5
14,COc1ccc(Nc2ccccc2N)cc1,182
15,COc1ccc(-c2cc(=O)c3cc(O)ccc3o2)cc1,110
16,CC1CCN(S(=O)(=O)c2csc(C(=O)Nc3ccccc3)c2)CC1,61.2
